Measured values reported in PubChem BioAssay (NCATS).
Records with an inconclusive call do not appear. A call without a number means that no potency is given here. Active and inactive are the calls of the source. Unless noted, the call rests on the fitted dose curve; in most records, active means well fitted curve in the direction sought with a large enough effect; inconclusive means small, poorly fitted or top-dose-only effect, or another doubt; inactive means no such curve, though single readings can be large; an effect the other way counts as inactive or inconclusive.

Legend:
[1] = target: Arylsulfatase A (Homo sapiens) (UniProt P15289); test: qHTS screen for enhancers of Arylsulfatase A (ASA1): LOPAC Validation Assay (AID 720538)
Method in brief: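 Cell-based enhancement test: residual ASA activity in SV40-transformed I179S patient fibroblasts is measured by pNCS turnover (0.5mM final, 14h, room temperature) following 48h compound incubation; higher fluorescence indicates activation.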

[2] = qHTS for compounds that reverse cellular toxicity of Amyloid beta (A-beta) peptide in yeast: LOPAC Validation Assay (AID 720559)
Method in brief: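 Here, A-beta-toxic yeast grow with test compounds at 30 C for 48 hr before optical density at 600 nm is recorded; data are normalized against DMSO and the FeCl3-clioquinol control.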

[3] = qHTS for Activators of Parkin Expression: LOPAC Validation Assay (NLuc Reporter) (AID 720572)
Method in brief: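 Parkin promoter-driven FLuc/NLuc neuronal reporter cells; 24 h plating, 7-pt dose response, 24 h at 37 C/5% CO2; FLuc then NanoLuc reagent, 10 min each, luminescence; DMSO/positive control normalized.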

[4] = qHTS for Activators of Parkin Expression: LOPAC Validation Assay (FLuc Reporter) (AID 720573)
Method in brief: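 Readout is FLuc luminescence from neuronal reporter cells (Parkin promoter, FLuc plus NLuc) after 24 h compound exposure in dose response. Values normalized to neutral DMSO and positive-control compounds.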

[5] = target: T1, Hexokinase-4 (Homo sapiens) + Glucokinase regulatory protein (Homo sapiens) (UniProt P35557+Q14397); test: qHTS assay for inhibitors of recombinant human GCK-GKRP interaction: Diaphorase-coupled assay (AID 743205)
Method in brief: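 Signal derives from resorufin generated by diaphorase, linked to GCK turnover of glucose (5 mM) and ATP (0.4 mM). Enzyme complex was added after a 20-minute compound preincubation and monitored for 30 minutes.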

[6] = target: T1, Hexokinase-4 (Homo sapiens) + Glucokinase regulatory protein (Homo sapiens); test: qHTS assay for inhibitors of recombinant human GCK-GKRP interaction: ADP-Glo assay (AID 743206)
Method in brief: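 GST-GCK and FLAG-GKRP (15 nM each in the dispensed mix, with 2 uM S6P) react with 0.4 mM ATP and 5 mM glucose (final) in Hepes pH 7.6 for 60 min at room temperature. ADP is measured by ADP-Glo luminescence.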

[7] = target: T1, Hexokinase-4 (Homo sapiens) + Glucokinase regulatory protein (Homo sapiens); test: qHTS assay for inhibitors of recombinant human GCK-GKRP interaction: HTRF assay (AID 743207)
Method in brief: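 Titration screening format: recombinant GST-GCK and FLAG-GKRP at 5 nM, S6P at 2 uM, labelled anti-tag antibodies, 60 min at RT, dual-wavelength HTRF readout.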

[8] = Natriuretic polypeptide receptor (hNpr1) antagonism - Pilot counterscreen GloSensor control cell line (AID 1347045; calls by dose curve)
Method in brief: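 Luminescence was read before and 20 min after adding 50 uM SNP, which stimulates soluble guanylyl cyclase. The HEK293 cells expressing the GloSensor cGMP sensor had been preloaded with 2% reagent for 2 h and treated with compound.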

[9] = target: Atrial natriuretic peptide receptor 1 (Homo sapiens) (UniProt P16066); test: Natriuretic polypeptide receptor (hNpr1) antagonism - Pilot screen (AID 1347049; calls by dose curve;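 further: agonist-evoked cGMP luminescence read 20 min after hNppA addition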)
Method in brief: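 Readout is cGMP-driven firefly luciferase luminescence in HEK293 cells carrying hNpr1 and a PDE5-domain GloSensor, read before and 20 min after 0.1 nM hNppA stimulation. Cells had 2% substrate reagent for 2 h and test compound for 30 min.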

[10] = target: T2, Tyrosine-protein phosphatase non-receptor type substrate 1 (Homo sapiens) + Leukocyte surface antigen CD47 (Homo sapiens) (UniProt P78324+Q08722); test: CD47-SIRPalpha protein protein interaction - LANCE assay qHTS validation (AID 1347057; active means well fitted curve in the direction sought with a large enough effect in the signal ratio, with a control signal flat, not every such curve was filed as active; the % refers to the signal ratio)
Method in brief: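 First, His-tagged CD47 and Eu-labelled anti-His antibody met the compound for 30 min; next, site-specifically biotinylated SIRPalpha was added for 30 min; finally streptavidin-APC was added before reading the TR-FRET ratio.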

[11] = target: T2, Tyrosine-protein phosphatase non-receptor type substrate 1 (Homo sapiens) + Leukocyte surface antigen CD47 (Homo sapiens); test: CD47-SIRPalpha protein protein interaction - HTRF assay qHTS validation (AID 1347058; active means well fitted curve in the direction sought with a large enough effect in the signal ratio, not every such curve was filed as active; the % refers to the signal ratio;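 further: recombinant soluble extracellular CD47 with His tag and biotinylated SIRPalpha domains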)
Method in brief: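 TR-FRET read (Ch1/Ch2 ratio) of soluble extracellular CD47 and Avi-biotinylated SIRPalpha domains in PBS pH 7.4 with 0.05% IGEPAL; 7-point compound titration. Sequential 30 min room-temperature steps; non-biotinylated SIRPalpha as control inhibitor.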

[12] = target: T2, Tyrosine-protein phosphatase non-receptor type substrate 1 (Homo sapiens) + Leukocyte surface antigen CD47 (Homo sapiens); test: CD47-SIRPalpha protein protein interaction - Alpha assay qHTS validation (AID 1347059);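 further: bead proximity luminescence from CD47 binding SIRPalpha after compound preincubation with SIRPalpha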
Method in brief: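 Binding is measured by AlphaScreen proximity: Ni-NTA acceptor beads capture His-CD47, streptavidin donor beads capture biotin-SIRPalpha. Each of three additions (SIRPalpha with compound, CD47, beads) incubates 30 min at room temperature protected from light.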

[13] = target: Parathyroid hormone/parathyroid hormone-related peptide receptor (Homo sapiens) (UniProt Q03431); test: qHTS for PTHR1 Agonists: Optimization Screen against the NCGC LOPAC library (AID 1347079);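 further: GloSensor cAMP luminescence in HEK-293 GP2 cells expressing human PTHR1 with IBMX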
Method in brief: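 Agonist readout: GloSensor cAMP luminescence, read after 15 min at room temperature. HEK-293-derived GP2 line carries PTHR1; compounds tested as a titration for 1 hr at 37C in presence of IBMX. M-PTH (1-15) served as control.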

[14] = target: N-terminal Xaa-Pro-Lys N-methyltransferase 1 (Homo sapiens) (UniProt Q9BV86); test: qHTS Assay for Inhibitors of N-terminal methyltransferase 1 (NTMT1): LOPAC validation of the NTMT1 SAHH-coupled ThioGlo3 Assay (AID 1347143);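 further: SAH from peptide methylation measured as thiol fluorescence via SAHH coupling and ThioGlo3; potency means the concentration at half of the fitted maximal effect; nearly all actives have a fitted effect of over 70% in size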
Method in brief: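 Inhibition of NTMT1 methylation of peptide SPKRIA is followed by converting SAH with SAHH and labelling the released thiol with ThioGlo3. Plates are read at 340/450nm before and 30 min after reagent addition, both at room temperature.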

[15] = qHTS to identify inhibitors of the type 1 interferon - major histocompatibility complex class I in skeletal muscle: primary screen against the NCATS LOPAC collection (AID 1347405);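 further: lytic HiBiT luminescence reporting HLA-B protein level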
Method in brief: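 Luminescence from HiBiT fused to endogenous HLA-B in CRISPR-engineered human myoblasts served as the read-out. Cells received 4.0 ng/ml IFN-beta plus compound (seven concentrations, 1:4.3 steps, highest 46 uM final) for 24 hrs before lytic detection.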

[16] = qHTS for inhibitors of adenylyl cyclases using a fission yeast platform: a pilot screen against the NCATS LOPAC library (AID 1347410)
Method in brief: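 Inhibition of GNAS-stimulated AC9 activity in S. pombe was inferred from derepression of a PKA-repressed fbp1-GFP reporter, measured as cytometric fluorescence after 18 h at 30C with compounds at up to 57 µM.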

[17] = Validation qHTS assay for inhibitors of Activation Induced Cytidine Deaminase (AID): UDG Counterscreen signal (AID 1347427)
Method in brief: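 Counterscreen read of UDG activity (2 U/mL, 4/3x) in the FRET deamination format with AID (1 uM, 4/3x), DJC20/DJC23 substrates (250 nM, 4x), 4 h at room temperature. NaOH stop, fluorescence at 560 ex/665 em.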

[18] = target: Single-stranded DNA cytosine deaminase (Homo sapiens) (UniProt Q9GZX7); test: Validation qHTS assay for inhibitors of Activation Induced Cytidine Deaminase (AID): AID signal (AID 1347429)
Method in brief: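 Fluorescence at 540 nm excitation and 590 nm emission reports ssDNA cytosine deamination by AID, with UDG in the same well. Compound-treated reactions ran 4 hr at room temperature with DJC20/DJC23 substrate, followed by 30 min NaOH treatment.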

[19] = target: Calcium and integrin-binding protein 1 (Homo sapiens) (UniProt Q99828); test: Validation qHTS for Identification of Calcium Integrin Binding protein 1 (CIB1) Competitor (AID 1508618)
Method in brief: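 CIB1-GST (1 uM final) in 5 mM HEPES pH 7.4, 125 mM NaCl, 5 mM CaCl2, 0.01% Tween20 was preincubated 15 min at room temperature with compound (up to 114 uM), then FITC-alphaIIb peptide (100 nM) added for 15 min; fluorescence polarization read.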

[20] = Primary qHTS for small molecule stabilizers of the endoplasmic reticulum resident proteome: Secreted ER Calcium Modulated Protein (SERCaMP) assay (AID 1508630)
Method in brief: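 GLuc-SERCaMP-expressing SH-SY5Y cells, pretreated 16 h with compound, are challenged with thapsigargin to empty ER calcium stores; after 4 h, coelenterazine is added directly to the medium and luminescence is imaged.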

Papain (Carica papaya) = Papain (Carica papaya) (UniProt P00784); test: Primary qHTS assay for inhibitors of the protease papain (AID 1645873);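 further: papain turnover of Z-FR-AMC read as the AMC fluorescence gain over 10 min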
[21] = target: Catechol O-methyltransferase (Homo sapiens) (UniProt P21964); test: Confirmatory Screen for Target Class Profiling of Small Molecule Inhibitors of Methyltransferases (AID 1745852; calls by dose curve); settings: MTase-Glo luminescence, SAH detection, recombinant enzyme; measured here: COMT max response; stronger effect = lower value
[22] = target: Guanidinoacetate N-methyltransferase (Homo sapiens) (UniProt Q14353); test: as above; settings: activity change, negative = inhibition: at 57.3 µM (top of the series) unless noted
[23] = target: Nicotinamide N-methyltransferase (Homo sapiens) (UniProt P40261); test: as above; settings: MTase-Glo luminescence, SAH detection, recombinant enzyme; measured here: NNMT max response; stronger effect = lower value
[24] = target: Phenylethanolamine N-methyltransferase (Homo sapiens) (UniProt P11086); test: as above; settings: MTase-Glo luminescence, SAH detection, recombinant enzyme; measured here: PNMT max response; stronger effect = lower value
[25] = target: Metallo-beta-lactamase type 2 (Klebsiella pneumoniae) (UniProt C7C422); test: qHTS to identify inhibitors of the New Delhi Metallo-beta-lactamase (NDM): assay validation screen against the NCATS LOPAC Collection (AID 1794843);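 further: nitrocefin turnover by NDM-1 measured as 485 nm absorbance at plateau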
Method in brief: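 NDM-1 at 2 nM final in 50 mM HEPES pH 7.0 with 1 uM ZnSO4 and 0.01% Tween20 was preincubated with library compounds in DMSO. Nitrocefin (50 uM stock) was then added, and absorbance at 485 nm was read at the kinetic plateau.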

[26] = target: Glutathione peroxidase 1 (Homo sapiens) (UniProt P07203); test: Primary qHTS Assay for Inhibitors of Recombinant Selenoprotein Glutathione Peroxidase 1 (GPX1) (AID 1845191); further: nearly all actives have a fitted effect of over 65% in size
Method in brief: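 10 nM GPX1 + cpd, 30 min RT; start w/ 1 mM GSH, 0.5 mM cumene hydroperoxide, 0.5 mM NADPH, 100 nM GR, 0.01% BSA; buffer 50 mM Tris-HCl pH 7.5, 2 mM EDTA, 150 mM NaCl; Fl 340/450, 0 & 15 min.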

[27] = target: Phospholipid hydroperoxide glutathione peroxidase GPX4 (Homo sapiens) (UniProt P36969); test: Primary qHTS Assay for Inhibitors of Recombinant Selenoprotein Glutathione Peroxidase 4 (GPX4) (AID 1845192); settings: outcome: dose series up to 50 µM unless noted; further: nearly all actives have a fitted effect of over 65% in size
Method in brief: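 NADPH consumption, followed by fluorescence at 340/450 nm between 0 and 15 min, reports GPX4 activity via coupled glutathione reductase (100 nM). Enzyme 200 nM was pre-exposed to compound 30 min; 0.5 mM cumene hydroperoxide and 1 mM GSH served as substrates.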

T2 sequence (P78324 whole entry, looked up): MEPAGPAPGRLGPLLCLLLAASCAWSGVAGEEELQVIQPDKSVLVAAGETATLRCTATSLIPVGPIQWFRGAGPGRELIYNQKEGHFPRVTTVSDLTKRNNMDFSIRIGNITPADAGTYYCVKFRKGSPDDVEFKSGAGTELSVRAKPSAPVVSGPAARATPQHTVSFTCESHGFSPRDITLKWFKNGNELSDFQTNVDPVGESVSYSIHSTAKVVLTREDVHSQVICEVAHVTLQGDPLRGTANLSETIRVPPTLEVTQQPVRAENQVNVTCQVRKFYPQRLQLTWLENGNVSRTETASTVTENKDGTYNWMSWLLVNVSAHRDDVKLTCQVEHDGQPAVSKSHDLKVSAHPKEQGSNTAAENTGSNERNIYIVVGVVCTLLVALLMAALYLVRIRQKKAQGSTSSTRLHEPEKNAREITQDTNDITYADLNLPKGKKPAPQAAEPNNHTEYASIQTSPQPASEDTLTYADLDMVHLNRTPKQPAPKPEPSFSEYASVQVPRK
T2 sequence (Q08722 whole entry, looked up): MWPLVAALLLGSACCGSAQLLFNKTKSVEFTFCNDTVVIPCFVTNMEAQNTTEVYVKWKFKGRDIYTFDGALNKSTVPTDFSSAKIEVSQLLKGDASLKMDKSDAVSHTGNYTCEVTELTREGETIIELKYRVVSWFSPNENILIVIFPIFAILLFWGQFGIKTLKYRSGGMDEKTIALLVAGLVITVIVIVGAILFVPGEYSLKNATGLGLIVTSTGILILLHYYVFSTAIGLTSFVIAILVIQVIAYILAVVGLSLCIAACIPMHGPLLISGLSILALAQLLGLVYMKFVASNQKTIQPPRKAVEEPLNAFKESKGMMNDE
T1 sequence (P35557 whole entry, looked up): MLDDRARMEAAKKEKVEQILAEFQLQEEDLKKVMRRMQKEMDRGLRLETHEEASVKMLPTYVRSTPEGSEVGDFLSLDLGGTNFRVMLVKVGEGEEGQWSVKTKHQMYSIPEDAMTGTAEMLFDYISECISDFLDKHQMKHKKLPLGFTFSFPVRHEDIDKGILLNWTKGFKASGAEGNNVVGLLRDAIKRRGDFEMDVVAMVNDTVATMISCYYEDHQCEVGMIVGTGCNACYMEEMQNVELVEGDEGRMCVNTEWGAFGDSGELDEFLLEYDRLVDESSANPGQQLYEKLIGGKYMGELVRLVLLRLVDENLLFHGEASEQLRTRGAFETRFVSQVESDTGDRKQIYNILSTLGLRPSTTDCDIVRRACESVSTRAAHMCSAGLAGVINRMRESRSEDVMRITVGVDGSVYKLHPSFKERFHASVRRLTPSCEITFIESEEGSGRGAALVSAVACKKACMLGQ
T1 sequence (Q14397 whole entry, looked up): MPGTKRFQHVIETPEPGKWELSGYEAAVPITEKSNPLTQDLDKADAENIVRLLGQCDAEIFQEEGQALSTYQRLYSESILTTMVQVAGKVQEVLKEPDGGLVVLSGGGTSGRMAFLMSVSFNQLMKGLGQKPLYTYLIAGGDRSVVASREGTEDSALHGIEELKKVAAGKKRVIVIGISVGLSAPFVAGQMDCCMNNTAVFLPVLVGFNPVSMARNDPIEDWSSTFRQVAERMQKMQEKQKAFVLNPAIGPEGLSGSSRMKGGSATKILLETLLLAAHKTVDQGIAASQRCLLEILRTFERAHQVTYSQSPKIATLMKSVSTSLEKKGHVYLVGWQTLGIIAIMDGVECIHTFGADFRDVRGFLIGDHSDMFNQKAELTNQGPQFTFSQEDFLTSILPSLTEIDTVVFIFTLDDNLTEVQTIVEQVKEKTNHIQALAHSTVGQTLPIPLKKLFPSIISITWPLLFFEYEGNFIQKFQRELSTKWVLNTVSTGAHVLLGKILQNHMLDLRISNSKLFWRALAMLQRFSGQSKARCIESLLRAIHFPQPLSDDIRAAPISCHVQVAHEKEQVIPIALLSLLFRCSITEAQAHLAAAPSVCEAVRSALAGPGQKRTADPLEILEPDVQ
Chain of Metallo-beta-lactamase type 2 (Klebsiella pneumoniae) (C7C422 whole entry, looked up): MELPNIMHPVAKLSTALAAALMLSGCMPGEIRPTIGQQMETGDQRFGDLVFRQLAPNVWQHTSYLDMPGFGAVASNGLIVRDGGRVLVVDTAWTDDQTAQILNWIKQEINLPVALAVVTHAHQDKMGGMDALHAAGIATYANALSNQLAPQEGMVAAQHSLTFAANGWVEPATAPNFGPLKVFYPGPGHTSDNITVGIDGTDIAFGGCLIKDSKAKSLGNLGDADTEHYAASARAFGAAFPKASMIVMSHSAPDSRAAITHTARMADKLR
Chain of Phospholipid hydroperoxide glutathione peroxidase GPX4 (Homo sapiens) (P36969 whole entry, looked up): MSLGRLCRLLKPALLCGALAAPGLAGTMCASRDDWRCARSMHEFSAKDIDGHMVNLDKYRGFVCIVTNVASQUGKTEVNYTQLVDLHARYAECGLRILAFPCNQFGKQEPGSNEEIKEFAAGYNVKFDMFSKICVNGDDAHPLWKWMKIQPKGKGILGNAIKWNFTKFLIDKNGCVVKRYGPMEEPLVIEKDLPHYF
Chain of Calcium and integrin-binding protein 1 (Homo sapiens) (Q99828 whole entry, looked up): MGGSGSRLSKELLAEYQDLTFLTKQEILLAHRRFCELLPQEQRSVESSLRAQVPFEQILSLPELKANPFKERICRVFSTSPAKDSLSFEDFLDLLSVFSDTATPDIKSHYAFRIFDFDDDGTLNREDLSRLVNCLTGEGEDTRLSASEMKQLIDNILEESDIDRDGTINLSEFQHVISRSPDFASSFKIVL
Chain of Atrial natriuretic peptide receptor 1 (Homo sapiens) (P16066 whole entry, looked up): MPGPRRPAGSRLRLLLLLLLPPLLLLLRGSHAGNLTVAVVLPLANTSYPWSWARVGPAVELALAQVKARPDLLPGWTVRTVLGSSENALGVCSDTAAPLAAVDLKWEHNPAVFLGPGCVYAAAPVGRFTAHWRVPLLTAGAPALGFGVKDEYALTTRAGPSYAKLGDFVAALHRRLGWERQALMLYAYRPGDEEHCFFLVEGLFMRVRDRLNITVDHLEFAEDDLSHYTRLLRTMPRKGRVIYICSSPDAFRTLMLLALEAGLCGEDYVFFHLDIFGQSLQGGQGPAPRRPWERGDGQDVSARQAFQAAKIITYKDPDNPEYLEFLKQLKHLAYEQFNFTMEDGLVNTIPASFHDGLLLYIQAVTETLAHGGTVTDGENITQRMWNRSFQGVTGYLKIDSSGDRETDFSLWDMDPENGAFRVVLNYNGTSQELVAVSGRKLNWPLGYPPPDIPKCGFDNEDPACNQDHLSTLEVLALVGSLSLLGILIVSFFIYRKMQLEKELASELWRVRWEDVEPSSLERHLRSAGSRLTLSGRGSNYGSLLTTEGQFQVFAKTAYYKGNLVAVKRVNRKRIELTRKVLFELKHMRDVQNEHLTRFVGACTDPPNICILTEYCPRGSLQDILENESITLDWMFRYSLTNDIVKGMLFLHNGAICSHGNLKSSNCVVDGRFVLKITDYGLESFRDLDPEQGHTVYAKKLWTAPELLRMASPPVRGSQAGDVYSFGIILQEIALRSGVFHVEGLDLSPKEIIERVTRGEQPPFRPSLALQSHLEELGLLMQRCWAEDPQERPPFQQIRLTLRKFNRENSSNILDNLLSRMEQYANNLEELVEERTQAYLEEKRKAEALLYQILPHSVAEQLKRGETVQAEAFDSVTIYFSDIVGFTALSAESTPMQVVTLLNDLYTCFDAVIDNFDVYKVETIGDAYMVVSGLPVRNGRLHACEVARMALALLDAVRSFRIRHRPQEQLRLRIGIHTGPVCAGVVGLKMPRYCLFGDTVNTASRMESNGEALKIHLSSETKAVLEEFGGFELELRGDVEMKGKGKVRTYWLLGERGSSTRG
Chain of Nicotinamide N-methyltransferase (Homo sapiens) (P40261 whole entry, looked up): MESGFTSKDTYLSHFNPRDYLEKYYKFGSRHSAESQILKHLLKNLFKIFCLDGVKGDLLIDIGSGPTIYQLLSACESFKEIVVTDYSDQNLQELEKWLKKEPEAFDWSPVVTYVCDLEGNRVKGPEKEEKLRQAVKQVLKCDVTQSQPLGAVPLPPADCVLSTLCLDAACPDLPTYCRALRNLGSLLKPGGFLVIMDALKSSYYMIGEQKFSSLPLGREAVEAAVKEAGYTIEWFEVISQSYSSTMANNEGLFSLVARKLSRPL
Chain of Parathyroid hormone/parathyroid hormone-related peptide receptor (Homo sapiens) (Q03431 whole entry, looked up): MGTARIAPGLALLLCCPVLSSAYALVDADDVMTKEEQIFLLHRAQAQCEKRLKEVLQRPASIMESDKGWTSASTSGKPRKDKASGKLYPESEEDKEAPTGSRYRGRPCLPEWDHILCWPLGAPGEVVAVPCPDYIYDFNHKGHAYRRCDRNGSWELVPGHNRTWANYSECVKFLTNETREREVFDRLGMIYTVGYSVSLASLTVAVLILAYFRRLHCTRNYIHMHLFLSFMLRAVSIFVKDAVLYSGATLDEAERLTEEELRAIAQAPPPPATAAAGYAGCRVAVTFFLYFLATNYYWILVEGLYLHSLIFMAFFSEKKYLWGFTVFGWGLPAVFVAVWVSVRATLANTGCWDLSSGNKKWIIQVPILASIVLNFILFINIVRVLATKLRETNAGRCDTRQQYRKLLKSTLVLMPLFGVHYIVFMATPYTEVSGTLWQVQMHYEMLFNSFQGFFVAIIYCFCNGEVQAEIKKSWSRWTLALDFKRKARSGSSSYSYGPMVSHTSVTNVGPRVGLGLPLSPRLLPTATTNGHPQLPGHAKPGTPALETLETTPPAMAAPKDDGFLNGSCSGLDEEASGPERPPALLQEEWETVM
Chain of N-terminal Xaa-Pro-Lys N-methyltransferase 1 (Homo sapiens) (Q9BV86 whole entry, looked up): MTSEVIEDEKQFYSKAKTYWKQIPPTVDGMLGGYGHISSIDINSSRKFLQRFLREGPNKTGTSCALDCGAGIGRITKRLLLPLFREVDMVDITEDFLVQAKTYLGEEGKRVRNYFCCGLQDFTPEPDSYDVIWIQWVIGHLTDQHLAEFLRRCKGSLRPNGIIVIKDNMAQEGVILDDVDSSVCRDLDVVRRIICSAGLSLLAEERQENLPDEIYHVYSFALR
Chain of Single-stranded DNA cytosine deaminase (Homo sapiens) (Q9GZX7 whole entry, looked up): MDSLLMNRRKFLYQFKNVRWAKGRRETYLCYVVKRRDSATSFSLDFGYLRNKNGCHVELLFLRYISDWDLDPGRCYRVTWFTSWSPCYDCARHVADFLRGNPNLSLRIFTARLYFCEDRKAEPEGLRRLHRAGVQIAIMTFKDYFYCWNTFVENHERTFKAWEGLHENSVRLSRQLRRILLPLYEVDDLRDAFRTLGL

SMILES: CN1C2CCCC1CC(NC(=O)c1nn(C)c3ccccc13)C2 (stereo not drawn)
- Potency [1]: inactive
- outcome [2]: inactive
- outcome [3]: inactive
- Potency [4]: inactive
- outcome [5]: inactive
- outcome [6]: inactive
- outcome [7]: inactive
- Potency [8]: inactive
- Potency [9]: inactive
- outcome [10]: inactive
- outcome [11]: inactive
- Potency [12]: inactive
- outcome [13]: inactive
- Potency [14]: 56.2 µM (active)
- Potency [15]: inactive
- outcome [16]: inactive
- outcome [17]: inactive
- Potency [18]: inactive
- outcome [19]: inactive
- Potency [20]: inactive
- Potency (Papain (Carica papaya)): inactive
- activity [21]: 1.32%
- activity change, negative = inhibition [22]: 5.2%
- activity [23]: 0.961%
- activity [24]: 4.07%
- Potency [25]: inactive
- Potency [26]: inactive
- Potency [27]: inactive
